Results on 16 compounds are retold here after PubChem BioAssay (NCATS).

Each structure is given as a SMILES string. Inconclusive results are not listed. A call without a number means that no potency is given here. The source made the active and inactive calls. Calls come from the whole dose curve; as a rule, active = well fitted inhibition curve with a large enough effect; inconclusive = small, poorly fitted or top-dose-only effect; inactive = flat fitted curve, though single readings scatter.
Potency is the fitted concentration of half-maximal effect.

The assay relates to P93_24. The experiment in a line: qHTS profiling for inhibitors of Plasmodium falciparum proliferation (AID 504749). Note: nearly all actives have a fitted effect of over 60% in size. To be noted: P. falciparum in erythrocytes, SYBR Green DNA, 72 h; series mostly up to 28.7 µM. The method, boiled down: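 In a 72 h erythrocytic culture (37 C, humidified, 5% CO2) at 2.5% hematocrit and 0.3% starting parasitemia, compounds were tested; SYBR Green I in detergent lysis buffer stained parasite DNA overnight.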
Consider `CC[N+](CC)(CC)CCOc1cccc(OCC[N+](CC)(CC)CC)c1OCC[N+](CC)(CC)CC`, for which the Potency entry was “inactive”.
Consider `Cc1ccc(C(=O)Nc2ccc(S(=O)(=O)O)c3cc(S(=O)(=O)O)cc(S(=O)(=O)O)c23)cc1NC(=O)c1cccc(NC(=O)Nc2cccc(C(=O)Nc3cc(C(=O)Nc4ccc(S(=O)(=O)O)c5cc(S(=O)(=O)O)cc(S(=O)(=O)O)c45)ccc3C)c2)c1`, for which the Potency result was “inactive”.
Under `CS(=O)(=O)Nc1ccc([N+](=O)[O-])cc1Oc1ccccc1` stands “inactive”; under `CC(=O)OCC(CCn1cnc2cnc(N)nc21)COC(C)=O`, “inactive”.
Under `C[C@](N)(Cc1ccc(O)c(O)c1)C(=O)O` stands “inactive”.
Under `COc1ccccc1OCC(O)CN1CCN(CC(=O)Nc2c(C)cccc2C)CC1` (stereo unspecified) stands “inactive”; under `Cc1cn([C@H]2C=C[C@@H](CO)O2)c(=O)[nH]c1=O`, “inactive”.
In the case of `Clc1ccccc1C(c1ccccc1)(c1ccccc1)n1ccnc1`, the Potency is 126 nM (active).
To `CC(C)(C)C(=O)Oc1ccc(S(=O)(=O)Nc2ccccc2C(=O)NCC(=O)O)cc1` belongs “inactive”; to `NC(=O)OCC(COC(N)=O)c1ccccc1`, “inactive”.
Under `COc1ccccc1N1CCN(CC(O)COc2cccc3ccccc23)CC1` (stereo unspecified) stands “inactive”.
To `O=c1c(-c2ccc(O)cc2)coc2cc(O)cc(O)c12` belongs “inactive”; to `CCCNCC(O)COc1ccccc1C(=O)CCc1ccccc1` (stereo unspecified), 501 nM (active); to `NCCc1cnc[nH]1`, “inactive”.
Consider `CN(C)c1nc(N(C)C)nc(N(C)C)n1`, for which the Potency result is “inactive”.
Consider `CC(C)NCC(O)c1ccc(O)c(O)c1` (stereo unspecified), for which the Potency entry is “inactive”.
